# Measurements: paper PMC7862700, “An all-to-all approach to the identification of sequence-specific readers for epigenetic DNA modifications on cytosine”
# Legend:
# Assay in all cases: DAPPL (digital affinity profiling via proximity ligation, sequencing); 10 mM Tris-HCl pH 7.5, 50 mM NaCl, 1 mM DTT, 4% glycerol, room temperature, 30 min; GST-TFs on glutathione beads, 16-mer random dsDNA library, 0.1% formaldehyde crosslink after washing; high values mean tight binding
# FLI1 = target: T1, FLI1 (Homo sapiens, UniProt Q01543 1-452); settings: protein: recombinant; tags: N-terminal GST; dsDNA, one strand shown
# T1 sequence: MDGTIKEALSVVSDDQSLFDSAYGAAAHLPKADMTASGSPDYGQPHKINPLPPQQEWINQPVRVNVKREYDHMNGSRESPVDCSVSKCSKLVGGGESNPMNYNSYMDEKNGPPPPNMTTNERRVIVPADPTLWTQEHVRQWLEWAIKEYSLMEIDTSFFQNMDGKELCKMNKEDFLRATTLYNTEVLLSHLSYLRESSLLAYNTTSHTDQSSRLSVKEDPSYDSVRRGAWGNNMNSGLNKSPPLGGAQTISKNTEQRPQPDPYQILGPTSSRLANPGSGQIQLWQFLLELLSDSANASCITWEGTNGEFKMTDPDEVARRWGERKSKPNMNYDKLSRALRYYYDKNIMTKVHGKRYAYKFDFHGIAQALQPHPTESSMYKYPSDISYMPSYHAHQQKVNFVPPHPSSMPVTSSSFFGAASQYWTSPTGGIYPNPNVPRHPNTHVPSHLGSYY
# Outline: (§1)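 Binding signal is defined as a hexamer's read frequency for one factor over its frequency for the tag-only sample. To obtain reads, GST-fused human transcription factors were expressed in yeast, captured on glutathione beads, barcoded with DNA and pooled with that sample. Pools met 200 nmole of a 16-mer random double-stranded DNA library in Tris/NaCl/DTT/glycerol buffer for 30 min at room temperature before washing, 0.1% formaldehyde crosslinking, proximity ligation (BsaI/T4 ligase, 1 h, 37 °C), PCR and Illumina NextSeq500 sequencing.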
# ELK1 = target: T2, ELK1 (Homo sapiens, UniProt P19419 1-428); settings: protein: recombinant; tags: N-terminal GST; dsDNA, one strand shown
# T2 sequence: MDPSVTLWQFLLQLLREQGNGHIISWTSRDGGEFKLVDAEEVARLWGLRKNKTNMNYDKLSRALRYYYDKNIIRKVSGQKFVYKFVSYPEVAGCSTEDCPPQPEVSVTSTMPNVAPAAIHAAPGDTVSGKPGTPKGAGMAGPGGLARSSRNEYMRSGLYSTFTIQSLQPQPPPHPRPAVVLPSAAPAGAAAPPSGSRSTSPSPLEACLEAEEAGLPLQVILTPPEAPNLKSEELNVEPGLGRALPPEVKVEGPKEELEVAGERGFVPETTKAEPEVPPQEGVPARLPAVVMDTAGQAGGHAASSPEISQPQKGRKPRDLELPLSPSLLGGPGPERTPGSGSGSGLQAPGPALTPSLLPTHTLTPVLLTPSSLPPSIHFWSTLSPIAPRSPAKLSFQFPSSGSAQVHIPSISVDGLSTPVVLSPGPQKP
# Outline: as §1
# GABPA = target: T3, GABPA (Homo sapiens, UniProt Q06546 1-454); settings: protein: recombinant; tags: N-terminal GST; dsDNA, one strand shown
# T3 sequence: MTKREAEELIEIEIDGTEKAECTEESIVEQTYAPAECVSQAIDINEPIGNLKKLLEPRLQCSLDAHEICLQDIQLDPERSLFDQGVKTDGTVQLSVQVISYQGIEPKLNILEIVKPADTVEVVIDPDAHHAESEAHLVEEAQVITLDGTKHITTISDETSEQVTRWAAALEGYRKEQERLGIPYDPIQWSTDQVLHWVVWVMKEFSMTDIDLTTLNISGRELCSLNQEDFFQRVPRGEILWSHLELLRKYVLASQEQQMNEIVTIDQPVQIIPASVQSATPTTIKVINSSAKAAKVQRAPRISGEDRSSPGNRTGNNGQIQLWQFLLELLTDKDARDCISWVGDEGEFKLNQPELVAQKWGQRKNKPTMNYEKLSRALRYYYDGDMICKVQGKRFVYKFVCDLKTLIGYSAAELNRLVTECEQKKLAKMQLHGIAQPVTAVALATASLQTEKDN
# Outline: as §1
# ERG = target: T4, ERG (Homo sapiens, UniProt P11308 1-479); settings: protein: recombinant; tags: N-terminal GST; dsDNA, one strand shown
# T4 sequence: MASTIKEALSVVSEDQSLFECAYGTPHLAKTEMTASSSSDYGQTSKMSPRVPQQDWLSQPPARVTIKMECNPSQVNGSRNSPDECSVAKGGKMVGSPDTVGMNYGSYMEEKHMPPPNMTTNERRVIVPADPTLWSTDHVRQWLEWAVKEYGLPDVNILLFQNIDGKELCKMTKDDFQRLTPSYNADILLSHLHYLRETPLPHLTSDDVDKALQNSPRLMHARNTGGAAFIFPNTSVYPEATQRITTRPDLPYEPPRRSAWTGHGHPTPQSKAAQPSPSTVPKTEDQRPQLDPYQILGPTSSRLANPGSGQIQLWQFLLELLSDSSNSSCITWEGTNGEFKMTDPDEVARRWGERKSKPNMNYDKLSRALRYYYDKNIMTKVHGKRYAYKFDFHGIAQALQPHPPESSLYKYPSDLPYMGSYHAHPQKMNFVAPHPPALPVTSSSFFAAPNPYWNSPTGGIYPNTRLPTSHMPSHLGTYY
# Outline: as §1
# ELF1 = ELF1 (Homo sapiens, UniProt P32519 1-619); settings: protein: recombinant; tags: N-terminal GST; dsDNA, one strand shown
# Outline: as §1
# EHF = target: T5, EHF (Homo sapiens, UniProt Q9NZC4 1-300); settings: protein: recombinant; tags: N-terminal GST; dsDNA, one strand shown
# T5 sequence: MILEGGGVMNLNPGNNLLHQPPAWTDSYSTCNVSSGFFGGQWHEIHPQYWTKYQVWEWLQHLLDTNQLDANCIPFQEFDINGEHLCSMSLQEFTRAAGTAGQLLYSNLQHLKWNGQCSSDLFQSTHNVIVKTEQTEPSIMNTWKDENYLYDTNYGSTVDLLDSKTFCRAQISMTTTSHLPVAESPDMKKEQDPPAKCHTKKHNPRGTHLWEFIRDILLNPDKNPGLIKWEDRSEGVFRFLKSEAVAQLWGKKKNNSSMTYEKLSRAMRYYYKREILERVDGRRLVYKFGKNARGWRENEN
# Outline: as §1
# SPI1 = SPI1 (Homo sapiens, UniProt P17947 1-270); settings: protein: recombinant; tags: N-terminal GST; dsDNA, one strand shown
# Outline: as §1
# SPIB = SPIB (Homo sapiens, UniProt Q01892 1-262); settings: protein: recombinant; tags: N-terminal GST; dsDNA, one strand shown
# Outline: as §1
# FEV = target: T6, FEV (Homo sapiens, UniProt Q99581 1-238); settings: protein: recombinant; tags: N-terminal GST; dsDNA, one strand shown
# T6 sequence: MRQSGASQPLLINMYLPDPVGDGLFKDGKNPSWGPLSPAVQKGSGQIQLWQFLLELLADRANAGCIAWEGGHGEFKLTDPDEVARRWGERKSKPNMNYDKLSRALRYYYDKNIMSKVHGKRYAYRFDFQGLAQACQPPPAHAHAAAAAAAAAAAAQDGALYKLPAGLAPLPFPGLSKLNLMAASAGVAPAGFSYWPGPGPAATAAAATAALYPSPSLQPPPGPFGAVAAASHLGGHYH
# Outline: as §1
# ETV5 = ETV5 (Homo sapiens, UniProt P41161 1-510); settings: protein: recombinant; tags: N-terminal GST; dsDNA, one strand shown
# Outline: as §1
# HSF1 = HSF1 (Homo sapiens, UniProt Q00613 1-529); settings: protein: recombinant; tags: N-terminal GST; chain copies: 3; dsDNA, one strand shown
# Outline: as §1
# SPIC = target: T7, SPIC (Homo sapiens, UniProt Q8N5J4 1-248); settings: protein: recombinant; tags: N-terminal GST; dsDNA, one strand shown
# T7 sequence: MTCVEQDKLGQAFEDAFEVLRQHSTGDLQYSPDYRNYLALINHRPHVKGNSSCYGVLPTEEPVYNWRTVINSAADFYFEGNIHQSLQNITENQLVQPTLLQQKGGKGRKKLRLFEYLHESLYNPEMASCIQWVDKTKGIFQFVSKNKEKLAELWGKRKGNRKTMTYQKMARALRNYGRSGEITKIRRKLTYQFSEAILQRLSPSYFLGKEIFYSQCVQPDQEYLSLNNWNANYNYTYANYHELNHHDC
# Outline: as §1
# ELF4 = ELF4 (Homo sapiens, UniProt Q99607 1-663); settings: protein: recombinant; tags: N-terminal GST; dsDNA, one strand shown
# Outline: as §1
# ELK4 = target: T8, ELK4 (Homo sapiens, UniProt P28324-2 1-405); settings: protein: recombinant; tags: N-terminal GST; dsDNA, one strand shown
# T8 sequence: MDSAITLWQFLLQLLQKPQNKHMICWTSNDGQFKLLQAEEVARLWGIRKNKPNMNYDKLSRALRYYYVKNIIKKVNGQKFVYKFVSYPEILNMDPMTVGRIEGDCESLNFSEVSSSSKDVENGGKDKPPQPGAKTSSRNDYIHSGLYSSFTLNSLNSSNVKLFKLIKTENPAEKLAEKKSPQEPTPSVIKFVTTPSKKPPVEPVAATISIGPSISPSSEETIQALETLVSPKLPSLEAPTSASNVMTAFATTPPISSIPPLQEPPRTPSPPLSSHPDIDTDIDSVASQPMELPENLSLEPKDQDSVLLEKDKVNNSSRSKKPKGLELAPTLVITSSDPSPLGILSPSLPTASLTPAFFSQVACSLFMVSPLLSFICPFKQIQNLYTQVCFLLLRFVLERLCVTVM
# Outline: as §1
# ETV2 = target: T9, ETV2 (Homo sapiens, UniProt O00321 1-342); settings: protein: recombinant; tags: N-terminal GST; dsDNA, one strand shown
# T9 sequence: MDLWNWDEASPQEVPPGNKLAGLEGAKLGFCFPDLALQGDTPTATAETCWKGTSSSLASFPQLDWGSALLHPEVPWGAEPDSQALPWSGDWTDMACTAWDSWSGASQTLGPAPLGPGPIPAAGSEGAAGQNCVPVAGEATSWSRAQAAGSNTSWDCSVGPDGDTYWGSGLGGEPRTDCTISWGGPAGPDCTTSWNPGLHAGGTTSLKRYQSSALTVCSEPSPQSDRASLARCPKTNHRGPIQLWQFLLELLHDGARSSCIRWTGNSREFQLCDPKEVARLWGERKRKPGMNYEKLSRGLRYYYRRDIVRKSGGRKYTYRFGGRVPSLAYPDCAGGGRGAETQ
# Outline: as §1
# CRX = CRX (Homo sapiens, UniProt O43186 1-299); settings: protein: recombinant; tags: N-terminal GST; dsDNA, one strand shown
# Outline: as §1
# ETV1 = ETV1 (Homo sapiens, UniProt P50549 1-477); settings: protein: recombinant; tags: N-terminal GST; dsDNA, one strand shown
# Outline: as §1
# Chain of HSF1 (Q00613 whole entry): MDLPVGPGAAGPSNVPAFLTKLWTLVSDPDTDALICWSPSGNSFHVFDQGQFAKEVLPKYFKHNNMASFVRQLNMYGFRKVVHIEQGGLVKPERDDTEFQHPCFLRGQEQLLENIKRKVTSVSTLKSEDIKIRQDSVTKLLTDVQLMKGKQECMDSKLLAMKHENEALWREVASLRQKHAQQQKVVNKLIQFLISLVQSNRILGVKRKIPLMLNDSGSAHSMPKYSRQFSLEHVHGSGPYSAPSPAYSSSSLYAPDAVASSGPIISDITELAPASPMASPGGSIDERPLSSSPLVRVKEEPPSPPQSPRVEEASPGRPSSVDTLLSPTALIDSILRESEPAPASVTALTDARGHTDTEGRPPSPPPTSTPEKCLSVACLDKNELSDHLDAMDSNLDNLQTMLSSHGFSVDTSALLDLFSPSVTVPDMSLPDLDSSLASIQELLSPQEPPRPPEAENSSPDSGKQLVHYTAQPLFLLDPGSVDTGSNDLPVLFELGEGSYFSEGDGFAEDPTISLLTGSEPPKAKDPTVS
# Chain of CRX (O43186 whole entry): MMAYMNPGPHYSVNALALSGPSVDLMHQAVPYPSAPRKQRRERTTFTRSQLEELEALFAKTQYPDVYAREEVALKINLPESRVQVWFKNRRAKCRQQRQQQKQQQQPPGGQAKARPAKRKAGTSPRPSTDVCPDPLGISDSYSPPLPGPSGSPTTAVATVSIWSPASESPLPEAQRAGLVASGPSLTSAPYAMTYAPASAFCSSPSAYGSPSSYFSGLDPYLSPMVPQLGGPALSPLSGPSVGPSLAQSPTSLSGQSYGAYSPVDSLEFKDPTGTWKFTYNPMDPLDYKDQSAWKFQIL
# Chain of ELF1 (P32519 whole entry): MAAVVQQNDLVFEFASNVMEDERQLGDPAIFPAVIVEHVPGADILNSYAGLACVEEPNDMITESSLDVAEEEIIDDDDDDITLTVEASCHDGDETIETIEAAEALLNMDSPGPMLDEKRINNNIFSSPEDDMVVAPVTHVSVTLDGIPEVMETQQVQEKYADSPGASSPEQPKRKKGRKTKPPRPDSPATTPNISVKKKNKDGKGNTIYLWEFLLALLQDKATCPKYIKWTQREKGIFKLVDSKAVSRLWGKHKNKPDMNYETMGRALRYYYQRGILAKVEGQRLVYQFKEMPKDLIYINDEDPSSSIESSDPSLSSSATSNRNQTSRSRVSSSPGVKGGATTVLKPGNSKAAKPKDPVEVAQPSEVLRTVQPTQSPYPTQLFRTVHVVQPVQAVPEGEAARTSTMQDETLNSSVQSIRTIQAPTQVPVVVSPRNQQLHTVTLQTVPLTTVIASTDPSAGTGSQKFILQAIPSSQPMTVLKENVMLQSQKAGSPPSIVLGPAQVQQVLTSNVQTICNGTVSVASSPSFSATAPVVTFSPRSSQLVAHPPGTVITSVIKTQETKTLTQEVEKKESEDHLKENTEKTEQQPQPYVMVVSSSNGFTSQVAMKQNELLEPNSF
# Chain of ETV5 (P41161 whole entry): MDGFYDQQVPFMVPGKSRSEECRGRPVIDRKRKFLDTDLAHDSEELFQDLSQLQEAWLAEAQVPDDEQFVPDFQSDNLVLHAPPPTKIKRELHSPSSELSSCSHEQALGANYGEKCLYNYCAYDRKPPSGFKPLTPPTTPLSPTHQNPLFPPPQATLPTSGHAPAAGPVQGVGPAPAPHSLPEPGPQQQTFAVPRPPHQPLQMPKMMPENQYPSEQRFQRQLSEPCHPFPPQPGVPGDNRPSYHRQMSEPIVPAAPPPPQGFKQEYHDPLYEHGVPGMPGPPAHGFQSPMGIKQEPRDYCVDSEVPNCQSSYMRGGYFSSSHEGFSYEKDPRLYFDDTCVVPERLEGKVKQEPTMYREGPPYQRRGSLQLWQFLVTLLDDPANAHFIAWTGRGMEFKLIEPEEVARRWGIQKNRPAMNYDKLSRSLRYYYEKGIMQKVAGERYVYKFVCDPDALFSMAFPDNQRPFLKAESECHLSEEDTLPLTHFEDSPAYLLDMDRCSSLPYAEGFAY
# Chain of SPIB (Q01892 whole entry): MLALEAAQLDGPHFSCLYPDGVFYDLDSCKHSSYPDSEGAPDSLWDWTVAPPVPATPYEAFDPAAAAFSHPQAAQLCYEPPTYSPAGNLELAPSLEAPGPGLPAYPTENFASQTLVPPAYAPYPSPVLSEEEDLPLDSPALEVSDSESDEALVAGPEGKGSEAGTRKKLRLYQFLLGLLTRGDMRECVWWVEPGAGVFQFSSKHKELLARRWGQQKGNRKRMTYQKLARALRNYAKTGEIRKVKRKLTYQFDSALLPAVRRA
# Chain of ETV1 (P50549 whole entry): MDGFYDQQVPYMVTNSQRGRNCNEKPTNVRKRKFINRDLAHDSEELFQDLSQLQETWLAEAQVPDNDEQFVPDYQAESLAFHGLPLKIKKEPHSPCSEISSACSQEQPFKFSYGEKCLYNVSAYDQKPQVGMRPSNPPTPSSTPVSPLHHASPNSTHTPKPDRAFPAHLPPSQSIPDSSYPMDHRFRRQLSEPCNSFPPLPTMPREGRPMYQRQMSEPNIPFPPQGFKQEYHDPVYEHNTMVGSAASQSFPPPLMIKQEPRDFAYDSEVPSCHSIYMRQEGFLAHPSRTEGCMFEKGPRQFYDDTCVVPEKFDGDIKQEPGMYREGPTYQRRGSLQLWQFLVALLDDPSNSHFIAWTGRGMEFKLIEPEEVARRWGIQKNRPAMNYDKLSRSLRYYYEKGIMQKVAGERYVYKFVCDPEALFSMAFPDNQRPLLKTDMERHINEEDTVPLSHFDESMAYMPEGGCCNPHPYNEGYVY
# Chain of ELF4 (Q99607 whole entry): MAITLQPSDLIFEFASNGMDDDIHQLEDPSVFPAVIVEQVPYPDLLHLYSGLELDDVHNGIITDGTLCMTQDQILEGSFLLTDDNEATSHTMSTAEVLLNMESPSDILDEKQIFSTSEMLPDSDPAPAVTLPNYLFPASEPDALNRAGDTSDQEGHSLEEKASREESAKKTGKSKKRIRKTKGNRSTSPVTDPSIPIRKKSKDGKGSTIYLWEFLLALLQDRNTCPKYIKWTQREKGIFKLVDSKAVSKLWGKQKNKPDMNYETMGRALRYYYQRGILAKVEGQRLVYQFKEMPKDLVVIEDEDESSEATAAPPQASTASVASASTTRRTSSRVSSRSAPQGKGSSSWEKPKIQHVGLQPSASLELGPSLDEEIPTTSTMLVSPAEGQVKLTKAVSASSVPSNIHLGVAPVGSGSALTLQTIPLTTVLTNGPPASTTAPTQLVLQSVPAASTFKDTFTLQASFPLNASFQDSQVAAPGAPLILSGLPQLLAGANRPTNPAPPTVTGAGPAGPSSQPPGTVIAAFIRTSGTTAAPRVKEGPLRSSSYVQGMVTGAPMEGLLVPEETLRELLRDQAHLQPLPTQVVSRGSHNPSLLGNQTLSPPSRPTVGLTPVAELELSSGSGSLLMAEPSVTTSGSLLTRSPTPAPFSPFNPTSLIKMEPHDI
sequence,measurement,setting,value
GATTTG,binding signal,FLI1,"1.24 fold enrichment (6-mer frequency, TF over GST control)"
same,binding signal,ELK1,"1.16 fold enrichment (6-mer frequency, TF over GST control)"
same,binding signal,GABPA,"1.22 fold enrichment (6-mer frequency, TF over GST control)"
same,binding signal,ERG,"1.11 fold enrichment (6-mer frequency, TF over GST control)"
same,binding signal,ELF1,"1.12 fold enrichment (6-mer frequency, TF over GST control)"
same,binding signal,EHF,"1.11 fold enrichment (6-mer frequency, TF over GST control)"
same,binding signal,SPI1,"1.08 fold enrichment (6-mer frequency, TF over GST control)"
same,binding signal,SPIB,"1.12 fold enrichment (6-mer frequency, TF over GST control)"
same,binding signal,FEV,"1.11 fold enrichment (6-mer frequency, TF over GST control)"
same,binding signal,ETV5,"1.25 fold enrichment (6-mer frequency, TF over GST control)"
same,binding signal,HSF1,"1.39 fold enrichment (6-mer frequency, TF over GST control)"
same,binding signal,SPIC,"1.17 fold enrichment (6-mer frequency, TF over GST control)"
same,binding signal,ELF4,"1.13 fold enrichment (6-mer frequency, TF over GST control)"
same,binding signal,ELK4,"1.19 fold enrichment (6-mer frequency, TF over GST control)"
same,binding signal,ETV2,"1.19 fold enrichment (6-mer frequency, TF over GST control)"
same,binding signal,CRX,"1.78 fold enrichment (6-mer frequency, TF over GST control)"
same,binding signal,ETV1,"1.14 fold enrichment (6-mer frequency, TF over GST control)"
